Reference: PubChem BioAssay (NCI)
This is part of a sample that, as a whole, favours compounds with a hit. Of some 79,000 tested, about 15% had one in any assay. Cut-off read from the data, not from the text of the source: active = growth inhibition above about 70%; inactive = the rest.

Key:
[1] = NCI Yeast Anticancer Drug Screen. Data for the rad50 strain (AID 155);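 note: 0% = growth of vehicle-only cultures of the same strain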; settings: S. cerevisiae rad50 strain growth inhibition, active compounds read high; at 50.0 µM unless noted
In short: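 Cells are treated with compound, grown, and their growth is then scored against vehicle-only cultures of the same repair-deficient yeast strain.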

[2] = NCI Yeast Anticancer Drug Screen. Data for the mec2-1 strain (AID 157); settings: S. cerevisiae mec2-1 strain, active compounds read high; at 50.0 µM unless noted
In short: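 Mutant yeast (mec2-1) grown with compound; growth inhibition relative to vehicle control reported.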

[3] = NCI Yeast Anticancer Drug Screen. Data for the sgs1 mgt1 strain (AID 161);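 note: 0% = growth of cultures given vehicle only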; settings: S. cerevisiae sgs1 mgt1 strain, active compounds read high; at 50.0 µM unless noted
In short: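 Compounds are added to genetically altered yeast, and growth is compared with cultures given vehicle alone to give percent inhibition.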

[4] = NCI Yeast Anticancer Drug Screen. Data for the cln2 rad14 strain (AID 165);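 note: 0% = growth equal to vehicle treated cultures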; settings: S. cerevisiae cln2 rad14 strain, active compounds read high; at 50.0 µM unless noted
In short: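 Readout is yeast growth inhibition versus vehicle-treated controls, using a strain with cln2 and rad14 alterations exposed to compound.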

[5] = NCI Yeast Anticancer Drug Screen. Data for the bub3 strain (AID 167); settings: S. cerevisiae bub3 mutant strain, active compounds read high; at 50.0 µM unless noted
In short: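 Part of a panel of yeast mutants defective in DNA damage repair or cell cycle regulation. Each strain is grown with compound, and inhibition is calculated relative to solvent-treated cultures.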

[6] = NCI Yeast Anticancer Drug Screen. Data for the mlh1 rad18 strain (AID 175); settings: S. cerevisiae mlh1 rad18 strain growth inhibition, active compounds read high; at 50.0 µM unless noted
In short: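 Genetically defined yeast (DNA repair-deficient) exposed to compounds; growth inhibition determined relative to vehicle.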

Measured: growth inhibition

O=c1cc(N2CCOCC2)n2ccccc2n1
inactive: [1] -4.4% | [2] -4.15% | [3] 8% | [4] -20.6% | [5] -8.35% | [6] 8.1%

CC1=C(CCC(=O)O)C(=O)C(CCC(=O)O)C(C)(C)C1 (stereo unspecified)
inactive: [1] 19.4% | [2] 7.45% | [3] 13.2% | [4] 56.6% | [5] 4.6% | [6] 8.15%

O=C(O)/C(I)=C(\I)c1ccccc1
inactive: [1] -0.55% | [2] -6.7% | [3] 4.7% | [4] -9.3% | [5] 2.45% | [6] 8.5%

O=c1[nH]c(=O)c2[nH]c(Br)nc2[nH]1
inactive: [1] 2.35% | [2] -4.3% | [3] -12.7% | [4] 0.2% | [5] -8.45% | [6] 3.85%

CCOC(=O)c1c(SCc2ccccc2)nc2c3ccccc3ccn12
inactive: [1] -18.2% | [2] -18.6% | [3] -29.9% | [4] -1.15% | [5] -20.9% | [6] -57.5%

NC1CCC[C@@H](O)[C@H]1O (stereo partly specified)
inactive: [1] -4.9% | [2] 22.9% | [3] 8.7% | [4] -7.1% | [5] 9.6% | [6] -0.55%

C/C=C(/I)CBr
inactive: [1] 28.4% | [2] 1.1% | [3] 1.75% | [4] 3.05% | [5] 12.2% | [6] 21.3%

CC(=O)C(C)(CCN(C)C)c1ccccc1 (stereo unspecified)
inactive: [1] 6.5% | [2] 4.4% | [3] 7.45% | [4] -10.3% | [5] 6.55% | [6] 12.8%

O=c1c2ccccc2[nH]c(=S)n1CCc1ccccn1
inactive: [1] 2.35% | [2] 6.9% | [3] 64.6% | [4] 8.55% | [5] 14.3% | [6] -7.65%

O=C(O)COc1ccc([N+](=O)[O-])cc1[N+](=O)[O-]
inactive: [1] 20.9% | [2] 14% | [3] 22.4% | [4] 7.95% | [5] 3.95% | [6] 16.6%

CC1(C)OC(CCl)C2OC(C)(C)OC(CCl)C2O1 (stereo unspecified)
inactive: [1] 11.1% | [2] 9.3% | [3] -7.35% | [4] 3.85% | [5] -4.95% | [6] 2.75%

O=C(NCc1ccccc1)c1n[nH][nH]c1=O
inactive: [1] 3.05% | [2] 5.8% | [3] 12.2% | [4] -8.15% | [5] -3.3% | [6] 20.6%

COc1cc(OC)c2c(c1)C(C)(C)CCC2(C)C
inactive: [1] 9.2% | [2] 2.9% | [3] -7.45% | [4] -23.4% | [5] 16.2% | [6] 4.4%

CC(Br)CCCBr (stereo unspecified)
inactive: [1] -19.1% | [2] -5.65% | [3] -21.1% | [4] -22.4% | [5] -4.5% | [6] -13.8%

O=C(CI)NCc1cn(C2CC(O)C(CO)O2)c(=O)[nH]c1=O (stereo unspecified)
inactive: [1] 4.9% | [2] 3.85% | [3] 5.85% | [4] 19.8% | [5] 1.15% | [6] 3.3%

Cc1ccc(-c2c(C#N)c(O)n(NS(=O)(=O)c3ccccc3)c(=O)c2C#N)cc1
inactive: [1] 4.45% | [2] 6.4% | [3] -30.4% | [4] 0.8% | [5] -14.3% | [6] -11.7%

Cc1cc(C)nc(NS(=O)(=O)c2ccc(NC(=O)c3ccc(Cl)c4c(Nc5ccc(S(=O)(=O)N=C(N)N)cc5)c5ccccc5nc34)cc2)n1
inactive: [1] 28% | [2] 27% | [3] 20.1% | [4] 29.7% | [5] 23.2% | [6] 31.4%

CCCn1c(C)nc2c([N+](=O)[O-])cc(C)cc21
inactive: [1] -4.2% | [2] -14.8% | [3] -12.9% | [4] -34.2% | [5] 13.4% | [6] -4.8%

O=C(O)C1(C(=O)O)CCCCC1.[NH2-].[NH2-].[Pt+2]
inactive: [1] 2.65% | [2] 17.5% | [3] 1.6% | [4] 22.2% | [5] 7.6% | [6] 15.8%

CN(C)CC[N+]1=Nc2cccc3cccc(c23)N1
inactive: [1] -6.85% | [2] -8.6% | [3] -2.4% | [4] 1.55% | [5] -6.2% | [6] 3.9%

CN(C)P1(=O)N(c2ccccc2)P(=O)(N(C)C)N1c1ccccc1 (stereo unspecified)
inactive: [1] -11.5% | [2] -32.1% | [3] -17.1% | [4] -1.55% | [5] -19.4% | [6] -34.7%

CN(C)C(n1cc2c(c1)-c1ccc(Cl)cc1C(c1ccccc1F)=NC2)n1cc2c(c1)-c1ccc(Cl)cc1C(c1ccccc1F)=NC2
inactive: [1] 11.8% | [2] -8.8% | [3] 1% | [4] 7.8% | [5] -7.55% | [6] -22.9%

O=C(O)Nc1ccc(I)cc1
inactive: [1] -9.2% | [2] -10.2% | [3] 1.15% | [4] -25.9% | [5] -4.1% | [6] -12.4%

CCCCCCCCCCCCCCCCCC(O)CCCCCCCCCCCCCCCCC
inactive: [1] -16.9% | [2] -8.45% | [3] -7.75% | [4] -47.2% | [5] 2.4% | [6] -8.25%

C(CCC1CO1)CC1CO1 (stereo unspecified)
inactive: [1] 3.25% | [2] -21.1% | [3] -31.6% | [4] -27.2% | [5] -5.45% | [6] -22.8%

CCOC(=O)C1=CN=C2C(=O)N(c3ccccc3)N(C)C2(C)C1=N (stereo unspecified)
inactive: [1] -4.8% | [2] 0.95% | [3] -19.4% | [4] 10.8% | [5] -11.2% | [6] 12.9%

OC/C(Br)=C(\Br)CO
inactive: [1] -34.3% | [2] -54.4% | [3] -39.6% | [4] -9.25% | [5] -28.6% | [6] -35.5%

COC(=O)C(Br)C(CCCN1C(=O)c2ccccc2C1=O)OC (stereo unspecified)
inactive: [1] 27.5% | [2] 7.55% | [3] 45.9% | [4] 8.5% | [5] 39.9% | [6] 19.1%

O=C(O)/C=C(/CC(=O)O)C(=O)O
inactive: [1] -34.9% | [2] -11.3% | [3] -17.2% | [4] 0.35% | [5] -27.8% | [6] -7.45%

Cc1cccc(C)c1NC(=O)CCc1nnc2s/c(=C\c3ccc(N(C)C)cc3)c(=O)n12
inactive: [1] 29.8% | [2] 30.1% | [3] 25.6% | [4] 0.15% | [5] 4.85% | [6] 10.3%

CNC(=O)C(C(=O)NC)c1ccccc1
inactive: [1] 8.05% | [2] -4.65% | [3] -1.15% | [4] -18.5% | [5] -2.9% | [6] 10.8%

CCOc1ccc(N=Nc2c(N)nc(N)[nH]c2=O)cc1
inactive: [1] 26.3% | [2] 23.6% | [3] 17.4% | [4] 19.9% | [5] -1.25% | [6] 24.1%

CCC(C)(CC)c1ccc(C)cc1OC
inactive: [1] -4.9% | [2] 8.15% | [3] -7.1% | [4] 18.6% | [5] 24.6% | [6] 6.9%

FC(F)(F)c1ccc2ccc3ccc(Cl)cc3c2c1
inactive: [1] -7.5% | [2] -24% | [3] -4.3% | [4] -10.4% | [5] 21.6% | [6] -6.55%

[N-]=[N+]=Nc1ccc2nc(N)nc(N)c2c1
inactive: [1] -4.25% | [2] 5.7% | [3] 2.85% | [4] -33.9% | [5] -7.45% | [6] -5.2%

CCOC(=O)O/C(=C\c1ccc(OC)cc1)c1c(OC(=O)OCC)n(C(=O)OCC)c2ccccc12
inactive: [1] -13.1% | [2] -4.3% | [3] 7% | [4] 9.95% | [5] 12.7% | [6] 4.05%

O=S(=O)(c1ccccn1)c1nc2ccccc2s1
inactive: [1] -1.75% | [2] 7.1% | [3] -0.45% | [4] 17.1% | [5] -2.8% | [6] 0.45%

C[n+]1ccc(/C=N/O)cc1
inactive: [1] -5.05% | [2] -22.4% | [3] -0.45% | [4] 2.95% | [5] 8.45% | [6] -11.2%

O=C(O)C[N-]CC(=O)O.OO.[O]=[V]
inactive: [1] -16.9% | [2] 1.5% | [3] -1.7% | [4] -30.7% | [5] 3.75% | [6] 3.55%

CCOC(=O)CCC(NC(=O)OCc1ccccc1)C(=O)NNC(=O)OC(C)(C)C (stereo unspecified)
inactive: [1] 30.1% | [2] 22% | [3] 36.5% | [4] 15.7% | [5] 5.15% | [6] 21.3%

N#Cc1[nH]c(=O)n(-c2ccc([N+](=O)[O-])cc2)c1N
inactive: [1] -29.4% | [2] -59.8% | [3] -25.1% | [4] -1.7% | [5] -12.1% | [6] -39.9%
